This is one part of a sample in which hits are shown more often than they occur.
Tg IFNy HTS = inhibitors of Toxoplasma gondii growth with IFN-gamma. Toxoplasma gondii growth in IFN-gamma-treated host cells; active compounds read low. activity change, negative = inhibition, % (concentration not given with the values). hit rate 3.8% among 69,000. AID 1259416; in the data active = activity change below about -70%, passing the limit was not always enough;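 also: host cells are HeLa cells infected with Toxoplasma gondii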
Starred values were filed as active, the others as inactive; ! = not active in a repeat.

`Cc1ccc(N2CCC3(CC2)CN(C)C(=O)CO3)nn1` gave Tg IFNy HTS 19.
Cc1oc(-c2cccc(Cl)c2)nc1Cn1nnc(-c2nc(-c3cccc(F)c3)no2)c1C was read as Tg IFNy HTS -25.
`CCNc1cc(-c2ccc(C(=O)N3CCCC3)cc2)nc(N2CCOCC2)n1` gave Tg IFNy HTS -34.
For Cc1noc(C)c1CN1CCC2(CC(=O)N(c3cccc(C#N)c3)C2)C1 (stereo not given) the results were Tg IFNy HTS -2.
Screening Cc1cc(=O)[nH]n(-c2ccccc2)c1=O returned Tg IFNy HTS -49.
COc1ccc(-c2cc(F)c(OC)c(F)c2)cn1 was read as Tg IFNy HTS -9.
Screening OCc1ccc(-c2nccn2CCCn2ccnc2)o1 returned Tg IFNy HTS -55.
`Cc1cccc(NC(=O)c2nnn(Cc3nc(-c4ccc(Cl)cc4)oc3C)c2C)c1C` gave Tg IFNy HTS -4.
`COC(=O)C1(C)CCN(c2nc(-c3cccnc3)nc3c2cnn3C)CC1` gave Tg IFNy HTS -41.
`COc1cc(C(=O)N2CCc3c([nH]c4ccccc34)C2c2ccccc2)cc(OC)c1OC` (stereo not given) gave Tg IFNy HTS 177.
Screening Cc1cc(CN2CCN(c3cccc(C(C)C)n3)CC2)sc1C returned Tg IFNy HTS -16.
For COc1cccc(-c2nc(Cn3nnc(C(=O)Nc4ccccc4)c3C)c(C)o2)c1OC the results were Tg IFNy HTS -50.
For COc1ccc(C)cc1-c1ccc(C(N)=O)cn1 the results were Tg IFNy HTS 9.
Cc1ccc(-c2csc(C(N)=O)c2)c2cccnc12 was read as Tg IFNy HTS -51.
`c1ccc(CNc2ccc(C3c4ccccc4Oc4ccccc43)cc2)cc1` gave Tg IFNy HTS -97*.
`CN1CC[C@@H](c2ccc3ccccc3c2)[C@H](O)C1` gave Tg IFNy HTS 1.
Screening CCN1CCN(Cc2ccc(Nc3ncc(F)c(-c4cc(F)c5nc(C)n(C(C)C)c5c4)n3)nc2)CC1 returned Tg IFNy HTS -78*.
COc1c(C)cnc(CSc2nc3ccccc3c(=O)[nH]2)c1C was read as Tg IFNy HTS -20.
`COc1ccc2c(c1)NC1(CCN(C(=O)Nc3cccc(Cl)c3C)CC1)c1cccn1-2` gave Tg IFNy HTS 20.
COc1cc2c(c(OC)c1OC)C(=O)CC2 was read as Tg IFNy HTS 73.
`CN1CCN(c2ncccc2CNC(=O)COCC2CCCO2)CC1` (stereo not given) gave Tg IFNy HTS -3.
Screening Cc1oc(C2CCN(C(=O)Nc3cc(F)cc(F)c3)CC2)nc1C(=O)N1CCCC1 returned Tg IFNy HTS -28.
For CCS(=O)(=O)N1CCC2(CC1)OC(=O)C(C)=C2C(=O)Nc1ccc(C)c(C)c1 the results were Tg IFNy HTS 60.
`Cc1cc(C(F)(F)F)nn1CC(=O)N1CCCC1c1ccc(F)cc1` (stereo not given) gave Tg IFNy HTS -78*.
For COc1ccc2c(c1)CCCN2CC(=O)NCc1nc2ccccc2n1C the results were Tg IFNy HTS 9.
For Cc1ccnc(-n2cccc2CN(C)Cc2nc(C)no2)c1 the results were Tg IFNy HTS -27.
COc1cc(C(NC(=O)CC(C)C)NC(=O)CC(C)C)ccc1OCc1ccccc1 was read as Tg IFNy HTS 23.
Screening CCCCOc1ccc(C(=O)NCCc2sc(-c3ccc(F)cc3)nc2C)cc1 returned Tg IFNy HTS -62.
CCOc1ccccc1-c1ccccc1NC(=O)c1ccc(-n2nc(C)cc2C)cc1 was read as Tg IFNy HTS -101*.
`CN1C(=O)c2cc(NC(=O)Cc3cccs3)ccc2OC[C@@H]2O[C@H](CC(=O)NCc3ccc(-c4ccccc4)cc3)CC[C@H]21` gave Tg IFNy HTS 7.
For O=C(c1ccco1)N1CCc2c([nH]c3ccccc23)C1c1cccnc1 (stereo not given) the results were Tg IFNy HTS -44.
Screening CCn1c(=O)c(-c2nc(-c3ccccc3F)no2)c(O)c2ccccc21 returned Tg IFNy HTS 209.
Screening Cc1cc(C(=O)N2CCc3ncnc(OC(C)C)c3CC2)no1 returned Tg IFNy HTS 0.
`COc1cccc2c1C(=O)c1c(O)c3c(c(O)c1C2=O)C[C@@](O)(C(=O)CO)C[C@@H]3OC1C[C@H](N)[C@H](O)[C@H](C)O1` (stereo not given in full) gave Tg IFNy HTS -90*.
COc1ccc(C2c3[nH]c4ccccc4c3CCN2C(=O)c2cccc(OC)c2)cc1 (stereo not given) was read as Tg IFNy HTS -99*.
`Cc1nn(C(C)C)c(C)c1CN1CCC(C2CC=CCN(CCc3ccccc3)C2=O)CC1` (stereo not given) gave Tg IFNy HTS 6.
Cc1ccc(S(=O)(=O)NCCc2csc(-c3ccc(F)cc3)n2)s1 was read as Tg IFNy HTS -102*.
`Cc1cccc(NC(=O)c2cc(-c3cnc(N4CCOCC4)nc3)cn2CC2CC2)c1` gave Tg IFNy HTS -80*.
Screening CC(C)(C)c1ccc(C(=O)Nc2ccc3oc(-c4ccccc4)nc3c2)cc1 returned Tg IFNy HTS -84*.
CC(C)n1cnc2nnc3ccc(C(=O)N(C)Cc4ccccn4)cc3c21 was read as Tg IFNy HTS -3.
`COCCN1[C@@H]2CCN(C(=O)[C@H]3CCCO3)CC[C@@H]2Oc2ccccc2S1(=O)=O` gave Tg IFNy HTS 17.
For O=C(/C=C/c1ccccc1)/C=C/c1ccccc1 the results were Tg IFNy HTS -98*.
Screening Cc1oc(-c2ccc(C(=O)NCc3ccccn3)cc2)nc1CN1CCN(c2ccccc2)CC1 returned Tg IFNy HTS -29.
For NC(=O)Cc1cccc(C(=O)c2ccccc2)c1N the results were Tg IFNy HTS 19.
Cc1cc(N2CCN(C(=O)[C@@H]3C[C@@H]4C=C[C@H]3C4)CC2)nc2ccccc12 was read as Tg IFNy HTS -46.
`Clc1ccc(C(Cn2ccnc2)OCc2csc3c(Cl)cccc23)c(Cl)c1` (stereo not given) gave Tg IFNy HTS -79*.
`Cc1cccc(-c2nc(C)c(CCNC(=O)C(=O)Nc3ccccc3Cl)s2)c1` gave Tg IFNy HTS 23.
For CCOc1ccc(CNC(=O)Cn2ncc3c(N4CCCCCC4)ncnc32)cc1OCC the results were Tg IFNy HTS 76.
Screening COc1cc2c(N3CCN(C(=O)Nc4ccc(OC(C)C)cc4)CC3)ncnc2cc1OCCCN1CCCCC1 returned Tg IFNy HTS -17.
`O=C(CN1CCC(c2nc3ccccc3[nH]2)CC1)N1CCCc2ccccc21` gave Tg IFNy HTS -7.
Screening COc1cc([C@@H]2c3cc4c(cc3C(OC3O[C@@H]5COC(C)O[C@H]5[C@H](O)[C@H]3O)C3COC(=O)[C@@H]32)OCO4)cc(OC)c1O (stereo not given in full) returned Tg IFNy HTS -70.
`Clc1ccc(CO/N=C(\Cn2ccnc2)c2ccc(Cl)cc2Cl)c(Cl)c1` gave Tg IFNy HTS -83*!.
For CC1CNC(=O)CCN1C(=O)CCCC(=O)c1ccccc1 (stereo not given) the results were Tg IFNy HTS 1.
`C[C@@H]1CN([C@@H](C)CO)C(=O)Cc2cc(NC(=O)C3CCCCC3)ccc2O[C@H]1CN(C)Cc1ccc(Cl)c(Cl)c1` gave Tg IFNy HTS -33.
`Cc1ccc2[nH]nc(C(=O)N3CCCC(N)CC3)c2c1` (stereo not given) gave Tg IFNy HTS -40.
